Unmarked numbers belong to inactive results. Inconclusive results are not listed. Entries that show only a call come without a potency. The source holds several records for some structures; these can differ, active in one and inactive in another. The source made the active and inactive calls. Unless noted, the call rests on the fitted dose curve; in most records, active means well fitted curve in the direction sought with a large enough effect; inconclusive means small, poorly fitted or top-dose-only effect, or another doubt; inactive means no such curve, though single readings can be large; an effect the other way counts as inactive or inconclusive.
Assays:
[1] = Drug repurposing screens with cells derived from glioblastoma tumor samples (AID 1345199); conditions: GBM patient neurospheres viability, ATP luminescence, 48 h; further: nearly all actives have a fitted effect of over 40% in size; further: potency means the concentration at half of the fitted maximal effect
How it was run: (§1)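 Primary testing used CD133+ neurospheres from four GBM patients, seven concentrations, 48 h exposure and ATP-based viability; confirmation added three slower-growing patient lines.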

[2] = qHTS assay to identify inhibitors of the type 1 interferon - major histocompatibility complex class I in skeletal muscle: Counter screen cell viability and HiBit confirmation (AID 1347412); conditions: iHSKM muscle cells + IFN-b, HiBiT or CellTiter-Glo, 24 h; Potency: HiBiT; Viability, at 45.9 µM (top of the series); further: nearly all actives have a fitted effect of over 60% in size
How it was run: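 Myoblasts (C25cl48, HLA-B HiBiT) seeded in medium without dexamethasone, IFN-b 4 ng/ml added except unstimulated columns; 1 hr later compounds pinned (12-pt 1:3, top 46 uM final). Incubated 24 hrs, lysed 10 min, luminescence measured.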

[3] = test system: PA-1; assay: Primary qHTS to identify gynecologic anti-cancer compounds using libraries of approved drugs and bioactive compounds (AID 1345084); conditions: Gynecologic cancer cell panel viability, ATPlite luminescence, 48 h; series mostly up to 57.5 µM; further: nearly all actives have a fitted effect of over 55% in size; further: potency means the concentration at half of the fitted maximal effect
How it was run: (§2)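 48 h compound exposure at 37 C, 5% CO2; five-point qHTS. ATPlite luminescence readout of cell ATP.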

[4] = test system: Tov112D; assay: as above; conditions: Gynecologic cancer cell panel viability, ATPlite luminescence, 48 h; series mostly up to 57.5 µM
How it was run: as §2

[5] = test system: SKOV3; assay: as above; conditions: Gynecologic cancer cell panel viability, ATPlite luminescence, 48 h; series mostly up to 57.5 µM
How it was run: as §2

[6] = test system: astro; assay: Drug repurposing screens with cells derived from glioblastoma tumor samples (AID 1345199); conditions: viability, ATP luminescence, 48 h; series mostly up to 45.9 µM; further: nearly all actives have a fitted effect of over 40% in size; further: potency means the concentration at half of the fitted maximal effect
How it was run: as §1

[7] = test system: Tov-21-G; assay: Primary qHTS to identify gynecologic anti-cancer compounds using libraries of approved drugs and bioactive compounds (AID 1345084); conditions: Gynecologic cancer cell panel viability, ATPlite luminescence, 48 h; series mostly up to 57.5 µM; further: nearly all actives have a fitted effect of over 55% in size; further: potency means the concentration at half of the fitted maximal effect
How it was run: as §2

[8] = molecular target: Nuclear receptor subfamily 1 group I member 2 (Rattus norvegicus) (UniProt Q9R1A7); assay: qHTS assay for small molecule activators of the rat pregnane X receptor (rPXR) signaling pathway (AID 651751; call rule not given here); conditions: rPXR reporter cells, luciferase (One-Glo), 24 h
Chain of Nuclear receptor subfamily 1 group I member 2 (Rattus norvegicus) (Q9R1A7 whole entry, looked up): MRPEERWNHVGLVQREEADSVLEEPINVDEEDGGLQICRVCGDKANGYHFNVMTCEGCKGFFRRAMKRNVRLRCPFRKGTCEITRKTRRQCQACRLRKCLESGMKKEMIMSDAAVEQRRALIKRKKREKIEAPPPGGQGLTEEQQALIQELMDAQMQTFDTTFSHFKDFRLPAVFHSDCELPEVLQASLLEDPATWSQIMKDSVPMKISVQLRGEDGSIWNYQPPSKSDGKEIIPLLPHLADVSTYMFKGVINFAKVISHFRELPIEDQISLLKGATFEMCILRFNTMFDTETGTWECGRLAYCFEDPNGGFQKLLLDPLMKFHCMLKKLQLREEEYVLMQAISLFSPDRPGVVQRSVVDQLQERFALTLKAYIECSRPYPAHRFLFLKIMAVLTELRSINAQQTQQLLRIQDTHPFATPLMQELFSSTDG

[9] = qHTS assay for small molecule activators of the human pregnane X receptor (PXR) signaling pathway (AID 720659; call rule not given here); conditions: DPX-2 HepG2 CYP3A4-luciferase, 24 h; series mostly up to 92.3 µM
[10] = at 46 µM (top of the series), tumour line A
[11] = at 45.9 µM (top of the series), tumour line B
[12] = at 45.9 µM (top of the series), tumour line D
[13] = at 46.1 µM (top of the series), tumour line C

With `O=C(O)c1ccccc1Nc1cc(Cl)ccc1C(=O)O` as the compound, how does the activity, negative = cell killing [1, 10] read?
Its activity, negative = cell killing is -27.3%.

With `CC(C)C(C)(C)C(C)(C)C(C)(C)S` as the compound, how does the activity, negative = cell killing ([1]; at 91.6 µM (top of the series), tumour line D) read?
Its activity, negative = cell killing is -2.43%.

For `Nc1c2ccccc2nc2ccccc12`, which Potency ([1]; tumour line B) is on record?
Its Potency is 12.6 µM (active).

What about the Potency ([1]; tumour line D) of the same compound?
The Potency was 10 µM (active).

For `N#C/C(=C1/SC[C@@H](c2ccc(Cl)cc2Cl)S1)n1ccnc1`, which Potency ([1]; tumour line D) is on record?
Its Potency is 11.2 µM (active).

Which Potency [2] does the source give for `CCN(CC)CCOc1ccc(/C(=C(\Cl)c2ccccc2)c2ccccc2)cc1` here?
Its Potency is “inactive”.

Which results are given for `CN1CC[C@H](c2c(O)cc(O)c3c(=O)cc(-c4ccccc4Cl)oc23)[C@H](O)C1`?
Potency [3]: 0.447 µM (active); Potency [4]: 1.12 µM (active)

Which Potency [5] does the source give for `O=C1NCCN1CCN1CCC(c2cn(-c3ccc(F)cc3)c3ccc(Cl)cc23)CC1` here?
The Potency was 28.2 µM (active).

And the Potency [6]?
Its Potency is 17.8 µM (active).

For `COc1c(C)c2c(c(O)c1C/C=C(\C)CCC(=O)OCCN1CCOCC1)C(=O)OC2`, which Potency [7] is on record?
Its Potency is 2 µM (active).

Which Potency [3] does the source give for `C[N+]1(CC2COC(c3ccccc3)(c3ccccc3)O2)CCCCC1` (stereo unspecified) here?
The Potency was “inactive”.

And the Potency [7]?
The Potency was “inactive”.

What about the Potency [4] of the same compound?
The Potency was “inactive”.

What about the activity, negative = cell killing [1, 11] of the same compound?
The activity, negative = cell killing was -10.9%.

And the activity, negative = cell killing [1, 12]?
The activity, negative = cell killing was -20.2%.

And the activity, negative = cell killing [1, 13]?
Its activity, negative = cell killing is -16.6%.

And the Potency [6]?
Its Potency is “inactive”.

With `O=C1Nc2ccccc2C1(c1ccc(O)cc1)c1ccc(O)cc1` as the compound, how does the Potency [3] read?
Its Potency is “inactive”.

What about the Potency [2] of the same compound?
The Potency was “inactive”.

With `Cc1c(C)c2c(c(C)c1OC(=O)CCC(=O)OCCO)CC[C@@](C)(CCC[C@H](C)CCC[C@H](C)CCCC(C)C)O2` as the compound, how does the Potency [6] read?
The Potency was 12.6 µM (active).

Which Potency [5] does the source give for `CCOC(=O)N1CCC(Nc2ccc(Cl)cc2N)CC1` here?
The Potency was “inactive”.

And the Potency [7]?
Its Potency is “inactive”.

What about the Potency [4] of the same compound?
The Potency was “inactive”.

Which results are given for `C=CCNc1nc(NCC=C)nc(N2CCN(C(c3ccc(F)cc3)c3ccc(F)cc3)CC2)n1`?
Potency [3]: inactive; Potency [7]: inactive; Potency [4]: inactive

For `O=C(CCC1CCN(Cc2ccccc2)CC1)c1ccc2c(c1)NCCCC2`, which Potency [7] is on record?
The Potency was “inactive”.

What about the Potency [4] of the same compound?
The Potency was “inactive”.

For `CC(C)C[C@H](NC(=O)CNC(=O)[C@H](Cc1ccc(O)cc1)NC(=O)[C@H](CO)NC(=O)[C@H](Cc1c[nH]c2ccccc12)NC(=O)[C@H](Cc1cnc[nH]1)NC(=O)[C@@H]1CCC(=O)N1)C(=O)N[C@@H](CCCN=C(N)N)C(=O)N1CCC[C@H]1C(=O)NCC(N)=O` (stereo in doubt), which activity, negative = cell killing [1, 11] is on record?
The activity, negative = cell killing was -6.26%.

What about the activity, negative = cell killing [1, 12] of the same compound?
Its activity, negative = cell killing is 6.77%.

And the activity, negative = cell killing [1, 10]?
The activity, negative = cell killing was -26%.

What about the activity, negative = cell killing [1, 13] of the same compound?
The activity, negative = cell killing was -6.29%.

What about the Potency [6] of the same compound?
The Potency was “inactive”.

With `O=C(Nc1ccc(Cl)cc1)Nc1ccc(Cl)c(Cl)c1` as the compound, how does the Potency [7] read?
The Potency was “inactive”.

And the max response [8]?
The max response was -12.4%.

And the outcome [9]?
The outcome was “inactive”.

With `CN(C)CCCOC1(Cc2ccccc2)CCCCCC1` as the compound, how does the Potency [3] read?
Its Potency is “inactive”.

What about the Potency [7] of the same compound?
The Potency was “inactive”.

And the Potency [4]?
Its Potency is “inactive”.

Which Potency [3] does the source give for `Clc1ccc2c(c1)N=C(N1CCNCC1)c1ccccc1N2` here?
Its Potency is “inactive”.

And the Potency [7]?
Its Potency is “inactive”.

What about the Potency [4] of the same compound?
Its Potency is “inactive”.

For `CCOC(=O)N1CCC(n2c(=O)[nH]c3cc(Cl)ccc32)CC1`, which Potency [3] is on record?
The Potency was “inactive”.

What about the Potency [7] of the same compound?
Its Potency is “inactive”.

And the Potency [4]?
The Potency was “inactive”.

Which Potency [5] does the source give for `CC(=O)N(CC(=O)N(C)C)c1ccccc1` here?
Its Potency is “inactive”.

What about the Potency [7] of the same compound?
The Potency was “inactive”.

What does the source list for `NC(N)=NCCCCN=C(N)N`?
activity, negative = cell killing [1, 11]: -8.5%; activity, negative = cell killing [1, 12]: -4.71%; activity, negative = cell killing [1, 10]: -10%; activity, negative = cell killing [1, 13]: -21.5%; Potency [6]: inactive

With `CC(=O)Oc1ccc(C2(c3ccc(OC(C)=O)cc3)Oc3ccccc3NC2=O)cc1` as the compound, how does the Potency [3] read?
The Potency was 31.6 µM (active).

What about the Potency [7] of the same compound?
The Potency was 22.4 µM (active).

And the activity, negative = cell killing [1, 11]?
Its activity, negative = cell killing is -28.4%.

What about the Potency ([1]; tumour line A) of the same compound?
The Potency was 22.4 µM (active).

Which Potency [7] does the source give for `O=C1NC2CCCCN2C12CCN(CCCN1c3ccccc3CCc3ccc(Cl)cc31)CC2` (stereo unspecified) here?
The Potency was “inactive”.

And the Potency [6]?
The Potency was 20 µM (active).

For `CCCCC/C=C\C/C=C\CCCCCCCC(=O)NC(C)c1ccccc1` (stereo unspecified), which Potency [3] is on record?
The Potency was “inactive”.

And the Potency [7]?
The Potency was “inactive”.

And the Potency [4]?
The Potency was “inactive”.

What about the activity, negative = cell killing [1, 11] of the same compound?
Its activity, negative = cell killing is -3.69%.

And the activity, negative = cell killing [1, 12]?
Its activity, negative = cell killing is -27.1%.

What about the activity, negative = cell killing [1, 13] of the same compound?
Its activity, negative = cell killing is -9.18%.

And the Potency ([1]; tumour line A)?
The Potency was 11.2 µM (active).

And the Potency [6]?
The Potency was “inactive”.

With `CC[N+](CC)(CC)CCOC(=O)C(C1CCCC1)C1CCCC1` as the compound, how does the Potency [5] read?
Its Potency is “inactive”.

And the Potency [7]?
Its Potency is “inactive”.

What about the Potency [4] of the same compound?
The Potency was “inactive”.

What about the Potency [6] of the same compound?
The Potency was “inactive”.

From PubChem BioAssay (NCATS)
